TRPML1 blocker: qHTS for Inhibitors of the Human Mucolipin Transient Receptor Potential 1 (TRPML1); Mucolipin-1 (Homo sapiens), Q9GZU1; TRPML1-inducible cells, Ca2+ dye fluorescence, FDSS; stronger effect = lower value; inhibition of EC80 agonist-evoked calcium signal; activity change, negative = inhibition, % (concentration not given with the values); hit rate 0.02% among 390,000; in the data active = activity change below about -50%; inconclusive = between about -30% and that limit;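 also: stimulus is agonist 54-4 at its EC80 concentration; % is scaled to controls: 0 for no effect and ±100 for the full control effect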
Target sequence (Q9GZU1 whole entry, looked up): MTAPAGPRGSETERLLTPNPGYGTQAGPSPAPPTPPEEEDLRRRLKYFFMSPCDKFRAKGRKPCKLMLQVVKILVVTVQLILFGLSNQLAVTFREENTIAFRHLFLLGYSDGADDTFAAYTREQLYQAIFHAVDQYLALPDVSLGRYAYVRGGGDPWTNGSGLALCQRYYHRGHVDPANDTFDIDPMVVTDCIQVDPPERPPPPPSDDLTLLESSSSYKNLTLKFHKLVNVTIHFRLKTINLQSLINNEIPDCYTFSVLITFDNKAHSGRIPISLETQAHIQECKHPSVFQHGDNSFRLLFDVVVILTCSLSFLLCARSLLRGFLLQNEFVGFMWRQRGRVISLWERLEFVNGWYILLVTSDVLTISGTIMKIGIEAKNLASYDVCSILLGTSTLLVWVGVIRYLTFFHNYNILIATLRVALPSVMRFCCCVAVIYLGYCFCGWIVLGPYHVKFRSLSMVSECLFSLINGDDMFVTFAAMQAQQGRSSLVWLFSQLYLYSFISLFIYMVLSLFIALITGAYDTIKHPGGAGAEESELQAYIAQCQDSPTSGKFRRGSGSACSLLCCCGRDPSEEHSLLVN
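TRPML1-DL cells, Tet-induced overnight (~16 h, 37 °C) at 1,500 cells/well, were loaded with Ca8 no-wash dye plus quencher for 45-90 min at room temperature. Compounds were pinned during FDSS kinetic reading; agonist 54-4 at EC80 (4 uM final) then added.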
Vif-A3G inh: qHTS for Inhibitors of Vif-A3G Interactions: qHTS. DNA dC->dU-editing enzyme APOBEC-3G (Homo sapiens), Q9HC16. HeLa A3G-eYFP + Vif (tagged APOBEC3G with the HIV-1 protein that degrades it), YFP fluorescence, overnight. Potency, µM (doses to about 46.1 µM), for the others: at the highest dose activity, negative = active, usual class: inhibitors. hit rate 0.076% among 410,000. AID 602310, 2012; also: potency is read from the fitted curve at half-maximal effect; % is scaled to controls: 0 for no effect and ±100 for the full control effect; nearly all actives have a fitted effect of over 60% in size
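HeLa cells stably expressing Vif and C-terminally eYFP-tagged A3G, seeded overnight at 37 deg C, then exposed to compound by pintool overnight at 37 deg C. Rise in yellow fluorescence (Ex 488/Em 500-530, Acumen) marks blocked Vif-driven A3G degradation.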
TRPML1 ag: qHTS for Agonists of the Human Mucolipin Transient Receptor Potential 1 (TRPML1); Mucolipin-1 (Homo sapiens), Q9GZU1; TRPML1-expressing cells, Ca2+ dye fluorescence, FDSS; activation, % (concentration not given with the values); hit rate 0.12% among 410,000; AID 624414, 2012; in the data active = activation above about 50%; inconclusive = mostly about 30% to 49%; also: 0% is about no effect
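Tet-induced TRPML1-DL cells, 1,500 per well, cultured overnight, were loaded with a no-wash Ca2+ dye for 45–90 min. Calcium fluorescence was recorded on the FDSS for 110 s after compound addition, before the EC80 agonist (4 uM 54-4) was added.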
A-T KAP1 phos: qHTS Assay for Identifying a Potential Treatment of Ataxia-Telangiectasia; F2112 A-T fibroblasts, KAP-1 phosphorylation AlphaLISA; neocarzinostatin DNA damage 30 min before lysis; hit rate 0.19% among 320,000; Potency, µM (titrated, usually from 57.5 µM), without a hit: at the top dose activation, usual class: activators; also: potency is read from the fitted curve at half-maximal effect; % of control where 0% means no effect; nearly all actives have a fitted effect of over 45% in size
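ATM-like activity read as KAP-1 phosphorylation via AlphaLISA donor/acceptor antibody pairs after lysis and 6 hr at 25C. Cells were ATM-null patient fibroblasts (F2112, hTERT), dosed 60 min, then exposed to the DSB inducer NCS for 30 min.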
Vif-APOBEC3F blk: qHTS for Inhibitors of Vif-A3F Interactions: qHTS. HeLa A3F-eYFP + Vif (tagged APOBEC3F with the HIV-1 protein that degrades it), YFP fluorescence increase. Potency, µM (highest dose often 46.1 µM), for inactives: top-dose activity, negative = active. hit rate 0.2% among 390,000; also: potency is read from the fitted curve at half-maximal effect; % of control where 0% means no effect; nearly all actives have a fitted effect of over 65% in size
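HeLa cells stably expressing A3F-eYFP plus Vif, plated and incubated overnight at 37 deg C, then exposed to compounds overnight at 37 deg C. Blocked degradation read as raised yellow fluorescence (Ex 488/Em 500-530).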
Starred values were filed as active, the others as inactive; u = inconclusive; x = no result given; ! = not confirmed by another sample. Hits are enriched below; roughly 0.54% of the tested compounds scored in any of these assays. Unless noted, calls follow the shape of the dose curve; as a rule, active = well fitted curve in the direction sought with a large enough effect; inconclusive = small, poorly fitted or top-dose-only effect, or another doubt; inactive = no such curve, though single readings can be large; an effect the other way counts as inactive or inconclusive.

SMILES	TRPML1 blocker	Vif-A3G inh	TRPML1 ag	A-T KAP1 phos	Vif-APOBEC3F blk
O=C1c2cccc3c(N4CCCCC4)ccc(c23)C(=O)N1c1ccc(O)cc1	15	7.9µM*	u	6%	u
COc1ccc2c(c1)c1nc3ccccc3nc1n2CC(=O)OC(C)C	7	-18%	1	6%	25µM*
COc1ccc(C2=CC(c3ccc(N(C)C)cc3)n3nnnc3N2)cc1 (configuration not stated)	25	u	3	x	11µM*
Cc1ccccc1N(CC(=O)NC1CCCC1)C(=O)c1oc(C(C)(C)C)cc1C	-16	2%	70*	x	0%
C=CCn1c(SCC(=O)Nc2ccc(N3CCOCC3)cc2)nnc1-c1ccco1	47	-2%	0	25µM*	2%
CCOc1ccc(CCNC(=O)Cn2nc(-c3ccc(C)cc3)ccc2=O)cc1OCC	-20	-1%	0	x	2%
Clc1ccc(CN(CC2CCCO2)C(c2cccs2)c2nnnn2C2CCCC2)cc1 (configuration not stated)	-3	3%	54*	1%	-4%
CN(C)c1ccc2c3c(cccc13)C(=O)N(c1ccccc1)C2=O	x	x	x	3%	x
CCc1ccc2nc(SCC(=O)Nc3ccccc3N3CCOCC3)c(C#N)cc2c1	31	u	0	-3%	10µM*
COc1cc(N2CCCC2)c(OC)cc1/C=C(/C#N)c1cccc(F)c1	-9	5µM*	12	-5%	u
CN(C)c1ccc(/C=C/c2cc3ccccc3cn2)cc1	x	3%	-1	x	x
CCOC(=O)/C=c1\s/c(=C\c2ccc(C(=O)OC)cc2)c(=O)n1CC(=O)Nc1ccccc1	21	1%	-1	-2%	u
CCOC(=O)N1CCN(Cc2nnc(-c3ccccc3C)o2)CC1	-13	0%	0	20µM*	6%
O=C(c1cc(-c2ccccc2)nc2ccccc12)N1CCOCC1	-15	-7%	3	17%	-2%
O=C(N/N=C/C=C\c1ccco1)c1cccs1	25	0%	0	3%	u
Cc1cc(/C=C2/C(=O)N(C)C(=S)N2C)ccc1N1CCCC1	-7	u	u	-4%	u
CCCCCCc1cc2cc(S(=O)(=O)c3ccc(F)c(Cl)c3)c(=O)oc2cc1O	-1	-13%	24	28µM*	9%
Cc1ncnc2nc[nH]c12	x	-17%	0	x	x
Cc1nc2nc(CNC(=O)OC(C)(C)C)nn2c(C)c1CCC(=O)NCc1ccc(F)cc1	-23	2%	1	x	-9%
O=C(/C(=C\c1ccccc1)c1nc2ccccc2[nH]1)c1ccc(Cl)cc1	-4	-15%	1	8%	1%
CN(C)c1ccc(/C=C/c2ccc3cc(F)ccc3n2)cc1	x	u	19	x	x
COc1cccc(C2=CC(c3ccc(N(C)C)cc3)n3nnnc3N2)c1 (configuration not stated)	-14	u	1	3%	32µM*
O=[N+]([O-])c1ccc(N/N=C/c2c[nH]c3ccccc23)c(S(=O)(=O)Nc2ccc(Cl)cc2)c1	-6	u	15	1%	25µM*
Cc1cc(C)cc(NC(=O)Nc2cccnc2)c1	16	-8%	1	0%	-3%
Cc1ccc(-c2cn3nc(-c4ccccc4)c(-c4ccccc4)nc3n2)cc1	-1	-18%	17	28µM*	4.5µM*
SMILES	TRPML1 blocker	Vif-A3G inh	TRPML1 ag	A-T KAP1 phos	Vif-APOBEC3F blk
O=C(COc1ccc(F)cc1)Nc1nnc(C2CC2)s1	0	1%	2	2%	-2%
Cc1ccc(S(=O)(=O)N2C[C@H]3C(=O)C[C@@H](c4ccccc4)N(S(=O)(=O)c4ccc(C)cc4)[C@H]3C[C@H]2c2cccc3ccccc23)cc1	-2	1%	56*	x	x
CCCCn1c(N)c(N(Cc2ccccc2OC)C(=O)COc2ccccc2OC)c(=O)[nH]c1=O	-14	3%	0	-1%	u
COc1cccc2sc(N(CCN(C)C)C(=O)/C=C/c3cccs3)nc12	-9	-15%	-1	-3%	-5%
CC(NC(=O)/C(C#N)=C/c1ccc([N+](=O)[O-])o1)c1ccccc1 (configuration not stated)	-20	22µM*	2	-5%	11µM*
Cn1c(=O)c(NCCO)c2c3c(cccc31)C(=O)c1ccccc1-2	-4	7%	93*	35%	4%
COc1cc(/C=C2/S/C(=N/S(=O)(=O)c3ccccc3)NC2=O)c([N+](=O)[O-])cc1OC	-8	-16%	1	1%	6%
COc1ccc(NC(=O)c2cccc3ccccc23)cc1	13	11µM*	0	2%	0%
CCN(CC)c1ccc(/C=C(\C#N)c2ccccn2)cc1	45	10µM*	9	-4%	u
CCOC(=O)c1cnc2ccc(C)cc2c1N(C)Cc1ccccc1	70	2%	6	22µM*	1%
O=c1oc2ccc3ccccc3c2cc1-c1nnc(Nc2ccccc2F)s1	0	-7%	0	x	u
COc1ccc(/C=c2\s/c(=C/C(=O)c3ccc(C)cc3)[nH]c2=O)c(OC)c1	-2	u	u	-5%	25µM*
N#Cc1ccc(NC(=O)COc2ccccc2C(=O)Nc2ccccc2)cc1	x	2%	0	x	x
C=C(Br)COC(c1ccco1)[C@H](Cc1ccccc1)NC(=O)OC(C)(C)C (some centres not stated)	x	-5%	3	x	x
CN(C)c1ccc(/C=C(/C#N)C(=O)Nc2nc3c(s2)CCN(Cc2ccccc2)C3)cc1	24	5.6µM*	22	x	u
COc1ccc(Br)cc1CNC(=O)CCSCc1ccc(C)cc1	-5	-2%	1	x	0%
Cc1cc2nc(SCCOC(=O)Nc3cccc(Cl)c3)nc(C)c2cc1C	-11	-3%	-1	6%	25µM*
COC(=O)N=Nc1c(O)n(Cc2ccccc2)c2ccccc12	-9	7%	1	25µM*	7%
COc1ccc2c(C)cc(SCC(=O)N3CCOCC3)nc2c1	5	u	5	11%	25µM*
